Reference: PubChem BioAssay (NCATS)
Inconclusive results are not listed. Calls of active or inactive are those of the source. Calls follow the shape of the dose curve; as a rule, active = well fitted inhibition curve with a large enough effect; inconclusive = small, poorly fitted or top-dose-only effect; inactive = flat fitted curve, though single readings scatter.

Legend:
[1] = qHTS profiling for inhibitors of Plasmodium falciparum proliferation (AID 504749); also: nearly all actives have a fitted effect of over 60% in size;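 as to activity, negative = inhibition: 0% = DMSO vehicle and full inhibition = artemisinin control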; details: P. falciparum in erythrocytes, SYBR Green DNA, 72 h
Method in brief: (§1)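 Three-day growth assay of blood-stage parasites in erythrocytes (0.3% parasitemia, 2.5% hematocrit) at 37 C, 5% CO2, quantified by SYBR Green DNA staining after overnight detergent lysis.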

3D7 = assay: as above; details: P. falciparum in erythrocytes, SYBR Green DNA, 72 h; series mostly up to 28.7 µM
Method in brief: as §1

7G8 = assay: as above; details: P. falciparum in erythrocytes, SYBR Green DNA, 72 h; series mostly up to 28.7 µM
Method in brief: as §1

AA1029 = assay: as above; details: P. falciparum in erythrocytes, SYBR Green DNA, 72 h; series mostly up to 28.7 µM
Method in brief: as §1

AS120 = assay: as above; details: P. falciparum in erythrocytes, SYBR Green DNA, 72 h; series mostly up to 28.7 µM
Method in brief: as §1

ATS189 = assay: as above; details: P. falciparum in erythrocytes, SYBR Green DNA, 72 h; series mostly up to 28.7 µM
Method in brief: as §1

ATS95 = assay: as above; details: P. falciparum in erythrocytes, SYBR Green DNA, 72 h; series mostly up to 28.7 µM
Method in brief: as §1

C2A = assay: as above; details: P. falciparum in erythrocytes, SYBR Green DNA, 72 h; series mostly up to 28.7 µM
Method in brief: as §1

CP185 = assay: as above; details: P. falciparum in erythrocytes, SYBR Green DNA, 72 h; series mostly up to 28.7 µM
Method in brief: as §1

CP191 = assay: as above; details: P. falciparum in erythrocytes, SYBR Green DNA, 72 h; series mostly up to 28.7 µM
Method in brief: as §1

CP192 = assay: as above; details: P. falciparum in erythrocytes, SYBR Green DNA, 72 h; series mostly up to 28.7 µM
Method in brief: as §1

CP194 = assay: as above; details: P. falciparum in erythrocytes, SYBR Green DNA, 72 h; series mostly up to 28.7 µM
Method in brief: as §1

CP201 = assay: as above; details: P. falciparum in erythrocytes, SYBR Green DNA, 72 h; series mostly up to 28.7 µM
Method in brief: as §1

CP203 = assay: as above; details: P. falciparum in erythrocytes, SYBR Green DNA, 72 h; series mostly up to 28.7 µM
Method in brief: as §1

CP211 = assay: as above; details: P. falciparum in erythrocytes, SYBR Green DNA, 72 h; series mostly up to 28.7 µM
Method in brief: as §1

CP215 = assay: as above; details: P. falciparum in erythrocytes, SYBR Green DNA, 72 h; series mostly up to 28.7 µM
Method in brief: as §1

CP217 = assay: as above; details: P. falciparum in erythrocytes, SYBR Green DNA, 72 h; series mostly up to 28.7 µM
Method in brief: as §1

CP237 = assay: as above; details: P. falciparum in erythrocytes, SYBR Green DNA, 72 h; series mostly up to 28.7 µM
Method in brief: as §1

CP238 = assay: as above; details: P. falciparum in erythrocytes, SYBR Green DNA, 72 h; series mostly up to 28.7 µM
Method in brief: as §1

CP247 = assay: as above; details: P. falciparum in erythrocytes, SYBR Green DNA, 72 h; series mostly up to 28.7 µM
Method in brief: as §1

[2] = at 28.7 µM (top of the series), parasite line A
[3] = at 28.7 µM (top of the series), parasite line B
[4] = at 12.8 µM (top of the series), parasite line A
[5] = at 12.8 µM (top of the series), parasite line B
Potency is read from the fitted curve at half-maximal effect.

O=c1ccc2ccccc2o1
inactive: activity, negative = inhibition [1, 2] 10.1% | activity, negative = inhibition [1, 3] 1.35% | Potency (3D7) | Potency (7G8) | Potency (AA1029) | Potency (AS120) | Potency (ATS189) | Potency (ATS95) | Potency (C2A) | Potency (CP185) | Potency (CP191) | Potency (CP192) | Potency (CP194) | Potency (CP201) | Potency (CP203) | Potency (CP211) | Potency (CP215) | Potency (CP217) | Potency (CP237) | Potency (CP238) | Potency (CP247)

C=CCc1ccc(O)c(OC)c1
inactive: activity, negative = inhibition [1, 2] 9.84% | activity, negative = inhibition [1, 3] 1.91% | Potency (3D7) | Potency (7G8) | Potency (AA1029) | Potency (AS120) | Potency (ATS189) | Potency (ATS95) | Potency (C2A) | Potency (CP185) | Potency (CP191) | Potency (CP192) | Potency (CP194) | Potency (CP201) | Potency (CP203) | Potency (CP211) | Potency (CP215) | Potency (CP217) | Potency (CP237) | Potency (CP238) | Potency (CP247)

Oc1ccc(Cl)cc1Sc1cc(Cl)ccc1O
active: Potency (7G8) 12.6 µM
inactive: activity, negative = inhibition [1, 2] 0.98% | activity, negative = inhibition [1, 3] -24.8% | Potency (3D7) | Potency (AA1029) | Potency (ATS189) | Potency (ATS95) | Potency (C2A) | Potency (CP185) | Potency (CP191) | Potency (CP192) | Potency (CP201) | Potency (CP211) | Potency (CP237) | Potency (CP238) | Potency (CP247)

Cc1ccnc(NS(=O)(=O)c2ccc(N)cc2)n1
inactive: activity, negative = inhibition [1, 4] 9.46% | activity, negative = inhibition [1, 5] -14.9% | Potency (3D7) | Potency (7G8) | Potency (AA1029) | Potency (AS120) | Potency (ATS189) | Potency (ATS95) | Potency (C2A) | Potency (CP185) | Potency (CP191) | Potency (CP192) | Potency (CP194) | Potency (CP201) | Potency (CP203) | Potency (CP211) | Potency (CP217) | Potency (CP237) | Potency (CP238) | Potency (CP247)

Cc1c(C(N)=O)cc([N+](=O)[O-])cc1[N+](=O)[O-]
inactive: activity, negative = inhibition [1, 2] -7.97% | activity, negative = inhibition [1, 3] -2.31% | Potency (3D7) | Potency (7G8) | Potency (AA1029) | Potency (AS120) | Potency (ATS189) | Potency (ATS95) | Potency (C2A) | Potency (CP185) | Potency (CP191) | Potency (CP194) | Potency (CP201) | Potency (CP203) | Potency (CP211) | Potency (CP215) | Potency (CP217) | Potency (CP237) | Potency (CP238) | Potency (CP247)

CN1CCC(=C2c3ccccc3Sc3ccccc32)CC1
active: Potency ([1]; parasite line A) 6.31 µM | Potency ([1]; parasite line B) 10 µM | Potency (3D7) 8.91 µM | Potency (7G8) 5.01 µM | Potency (AA1029) 5.62 µM | Potency (AS120) 12.6 µM | Potency (ATS189) 7.94 µM | Potency (ATS95) 11.2 µM | Potency (C2A) 11.2 µM | Potency (CP185) 8.91 µM | Potency (CP194) 10.7 µM | Potency (CP203) 3.79 µM | Potency (CP211) 13.5 µM | Potency (CP215) 9.53 µM | Potency (CP217) 11.2 µM | Potency (CP237) 8.91 µM | Potency (CP238) 11.2 µM | Potency (CP247) 7.94 µM

OC(CCN1CCCCC1)(c1ccccc1)c1ccccc1
inactive: activity, negative = inhibition [1, 2] 0.409% | activity, negative = inhibition [1, 3] -16.8% | Potency (3D7) | Potency (CP201) | Potency (CP211)
active: Potency (7G8) 11.2 µM | Potency (AA1029) 7.94 µM | Potency (AS120) 11.2 µM | Potency (ATS95) 8.91 µM | Potency (CP203) 16.9 µM | Potency (CP237) 4.47 µM

CC(C)(C)CC(C)(C)c1ccc(O)c(Cc2ccc(Cl)cc2Cl)c1
active: Potency ([1]; parasite line A) 2 µM | Potency ([1]; parasite line B) 0.562 µM | Potency (3D7) 2.24 µM | Potency (7G8) 0.447 µM | Potency (AA1029) 0.891 µM | Potency (AS120) 0.501 µM | Potency (ATS189) 0.794 µM | Potency (ATS95) 2 µM | Potency (C2A) 2.82 µM | Potency (CP185) 3.16 µM | Potency (CP191) 1 µM | Potency (CP192) 3.79 µM | Potency (CP203) 1.69 µM | Potency (CP211) 1.51 µM | Potency (CP215) 1.69 µM | Potency (CP217) 2.82 µM | Potency (CP237) 2.51 µM | Potency (CP238) 1.41 µM | Potency (CP247) 3.16 µM

CN(C(=O)CN(CCO)CC(=O)N(C)C(C)(C)Cc1ccccc1)C(C)(C)Cc1ccccc1
active: Potency (7G8) 3.16 µM
inactive: activity, negative = inhibition [1, 4] 4.12% | activity, negative = inhibition [1, 5] -5.35% | Potency (3D7) | Potency (AA1029) | Potency (ATS95) | Potency (C2A) | Potency (CP185) | Potency (CP191) | Potency (CP192) | Potency (CP201) | Potency (CP211) | Potency (CP215) | Potency (CP238) | Potency (CP247)

N[C@H](Cc1c[nH]c2ccccc12)C(=O)O
inactive: activity, negative = inhibition [1, 2] 7.64% | activity, negative = inhibition [1, 3] 6.56% | Potency (3D7) | Potency (AA1029) | Potency (AS120) | Potency (ATS189) | Potency (ATS95) | Potency (C2A) | Potency (CP185) | Potency (CP191) | Potency (CP192) | Potency (CP194) | Potency (CP201) | Potency (CP203) | Potency (CP211) | Potency (CP215) | Potency (CP217) | Potency (CP237) | Potency (CP238) | Potency (CP247)

Cc1ccc(C(=O)C(C)CN2CCCCC2)cc1 (centres undefined)
active: Potency (7G8) 11.2 µM
inactive: activity, negative = inhibition [1, 2] 1.87% | activity, negative = inhibition [1, 3] 6.22% | Potency (3D7) | Potency (AA1029) | Potency (AS120) | Potency (ATS95) | Potency (C2A) | Potency (CP185) | Potency (CP192) | Potency (CP194) | Potency (CP201) | Potency (CP203) | Potency (CP211) | Potency (CP215) | Potency (CP217) | Potency (CP237) | Potency (CP238) | Potency (CP247)

COc1ccc(CCN2CCC(Nc3nc4ccccc4n3Cc3ccc(F)cc3)CC2)cc1
active: Potency ([1]; parasite line A) 1.41 µM | Potency ([1]; parasite line B) 2.24 µM | Potency (3D7) 1.78 µM | Potency (7G8) 2.24 µM | Potency (AA1029) 3.55 µM | Potency (AS120) 3.55 µM | Potency (ATS189) 4.47 µM | Potency (ATS95) 3.98 µM | Potency (C2A) 2.51 µM | Potency (CP185) 3.55 µM | Potency (CP191) 2.24 µM | Potency (CP192) 12 µM | Potency (CP194) 9.53 µM | Potency (CP201) 7.57 µM | Potency (CP211) 15.1 µM | Potency (CP217) 3.55 µM | Potency (CP237) 2.24 µM | Potency (CP238) 3.55 µM | Potency (CP247) 3.98 µM

O=c1c(-c2ccccc2)c1-c1ccccc1
active: Potency ([1]; parasite line A) 11.2 µM | Potency ([1]; parasite line B) 10 µM | Potency (3D7) 11.2 µM | Potency (7G8) 8.91 µM | Potency (ATS189) 10 µM
